Reference: PubChem BioAssay (NCATS)
Inconclusive results are not listed. Activity calls are given as the source filed them. The call rests on the fitted dose curve; in most records, active means well fitted inhibition curve with a large enough effect; inconclusive means small, poorly fitted or top-dose-only effect; inactive means flat fitted curve, though single readings scatter.

Columns and labels:
P94_40 = assay: qHTS profiling for inhibitors of Plasmodium falciparum proliferation (AID 504749); further: potency means the concentration at half of the fitted maximal effect; details: P. falciparum in erythrocytes, SYBR Green DNA, 72 h; series mostly up to 28.7 µM
Procedure, shortened: (§1)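 P. falciparum-infected erythrocytes (0.3% parasitemia, 2.5% hematocrit final) were exposed to compounds for 72 h at 37 C in 5% CO2, then lysed with SYBR Green buffer overnight at room temperature; parasite DNA fluorescence was normalized to artemisinin and DMSO controls.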

PAD = assay: as above; details: P. falciparum in erythrocytes, SYBR Green DNA, 72 h; series mostly up to 28.7 µM
Procedure, shortened: as §1

PC15 = assay: as above; details: P. falciparum in erythrocytes, SYBR Green DNA, 72 h; series mostly up to 28.7 µM
Procedure, shortened: as §1

PC26 = assay: as above; details: P. falciparum in erythrocytes, SYBR Green DNA, 72 h; series mostly up to 28.7 µM
Procedure, shortened: as §1

PC49 = assay: as above; details: P. falciparum in erythrocytes, SYBR Green DNA, 72 h; series mostly up to 28.7 µM
Procedure, shortened: as §1

SC27B = assay: as above; details: P. falciparum in erythrocytes, SYBR Green DNA, 72 h; series mostly up to 28.7 µM
Procedure, shortened: as §1

TAB109 = assay: as above; details: P. falciparum in erythrocytes, SYBR Green DNA, 72 h; series mostly up to 28.7 µM
Procedure, shortened: as §1

TAB113 = assay: as above; details: P. falciparum in erythrocytes, SYBR Green DNA, 72 h; series mostly up to 28.7 µM
Procedure, shortened: as §1

TAB165 = assay: as above; details: P. falciparum in erythrocytes, SYBR Green DNA, 72 h; series mostly up to 28.7 µM
Procedure, shortened: as §1

W2 = assay: as above; details: P. falciparum in erythrocytes, SYBR Green DNA, 72 h; series mostly up to 28.7 µM
Procedure, shortened: as §1

MCC-13 = assay: qHTS assay to identify novel small-molecules to repurpose for Merkel cell carcinoma treatment (AID 1296009); details: MCC and control cell lines, CellTiter-Glo viability, 72 h; series mostly up to 46 µM
Procedure, shortened: (§2)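 Cells exposed to NPC (8-point) and MIPE (11-point) compound dilutions for 72 hr at 37 degree celsius; viability read by CellTiter-Glo luminescence, normalized to no-cell and DMSO in-plate controls.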

MCC-26 = assay: as above; details: MCC and control cell lines, CellTiter-Glo viability, 72 h; series mostly up to 46 µM
Procedure, shortened: as §2

MKL-1 = assay: as above; details: MCC and control cell lines, CellTiter-Glo viability, 72 h; series mostly up to 46 µM
Procedure, shortened: as §2

HEK293T = assay: as above; details: MCC and control cell lines, CellTiter-Glo viability, 72 h; at 44.8 µM (top of the series) unless noted
Procedure, shortened: as §2

Measured: Potency
Further: nearly all actives have a fitted effect of over 60% in size.

O=C(OCCOCCO)c1ccccc1Nc1cccc(C(F)(F)F)c1
not listed: MCC-13 | MCC-26 | MKL-1 | HEK293T
inactive: all other assays above

CCOC(=O)n1ccn(C)c1=S
not listed: HEK293T
inactive: all other assays above

C#C[C@]1(O)CC[C@H]2[C@@H]3CCC4=CC(=O)CC[C@@H]4[C@H]3CC[C@@]21C
inactive: MCC-13 | MCC-26 | MKL-1

Nc1ccc(/C=C/c2ccc(N)cc2S(=O)(=O)O)c(S(=O)(=O)O)c1
not listed: TAB113 | MCC-13 | MCC-26 | MKL-1 | HEK293T
inactive: all other assays above

C[C@H]1[C@H](NC(=O)/C(=N/OC(C)(C)C(=O)O)c2csc(N)n2)C(=O)N1S(=O)(=O)O (stereo in doubt)
not listed: HEK293T
inactive: all other assays above

C[C@]12CC[C@@H]3c4ccc(O)cc4CC[C@H]3[C@@H]1CC[C@@H]2O
not listed: MCC-13 | MCC-26 | MKL-1 | HEK293T
inactive: all other assays above

COc1cc(NS(C)(=O)=O)ccc1Nc1c2ccccc2nc2ccccc12
active: P94_40 2.51 µM | PAD 1.41 µM | PC15 2.82 µM | PC26 5.36 µM | PC49 3.16 µM | SC27B 2.24 µM | TAB109 3.16 µM | TAB113 2 µM | TAB165 2.24 µM | W2 2.13 µM

CCCn1c(=O)[nH]c(=O)c2[nH]cnc21
not listed: MCC-13 | MCC-26 | MKL-1 | HEK293T
inactive: all other assays above

CN1C2CCC1CC(OC(=O)c1c[nH]c3ccccc13)C2 (stereo not given)
inactive: P94_40 | PAD | PC49 | SC27B | TAB109 | TAB113 | TAB165 | W2

CN1C(CCl)Nc2cc(Cl)c(S(N)(=O)=O)cc2S1(=O)=O (stereo not given)
not listed: MCC-13 | MCC-26 | MKL-1 | HEK293T
inactive: all other assays above

CCN1CCCC1=O
not listed: MCC-13 | MCC-26 | MKL-1 | HEK293T
inactive: all other assays above

c1ccc(-c2ccc(C(c3ccccc3)n3ccnc3)cc2)cc1 (stereo not given)
active: P94_40 11.2 µM | PAD 7.94 µM | PC15 11.2 µM | PC26 12 µM | SC27B 6.31 µM | TAB109 8.91 µM | TAB113 11.2 µM | TAB165 2.82 µM | W2 5.36 µM
inactive: MCC-13 | MCC-26

Cc1cccn2c(=O)c(-c3nnn[nH]3)cnc12
inactive: P94_40 | PAD | PC15 | PC26 | PC49 | SC27B | TAB109 | TAB113 | TAB165 | W2 | HEK293T inactive [at 17.4 µM] | MCC-13 | MCC-26 | MKL-1

C#C[C@]1(OC(C)=O)CC[C@H]2[C@@H]3CCC4=C[C@@H](OC(C)=O)CC[C@@H]4[C@H]3CC[C@@]21C
not listed: MCC-13 | MCC-26 | MKL-1 | HEK293T
inactive: all other assays above

CCN(CC)CCNC(=O)COc1ccc(Cl)cc1
inactive: PC15 | TAB113
active: PAD 11.2 µM | SC27B 11.2 µM | TAB165 11.2 µM | W2 13.5 µM

CC(Cc1cccc(C(F)(F)F)c1)NCCOC(=O)c1ccccc1 (stereo not given)
not listed: W2 | HEK293T
inactive: all other assays above

NC(=O)c1cc[n+](CC2=C(C(=O)[O-])N3C(=O)[C@@H](NC(=O)Cc4cccs4)[C@H]3SC2)cc1
inactive: MCC-13 | MKL-1

COc1cc(C(=S)N2CCOCC2)cc(OC)c1OC
not listed: TAB165 | MCC-13 | MCC-26 | MKL-1 | HEK293T
inactive: all other assays above

CC(O)C(=O)O (stereo not given)
not listed: MCC-13 | MCC-26 | MKL-1 | HEK293T
inactive: all other assays above
